Here are results for three molecules from PubChem BioAssay AID1345085 (National Center for Advancing Translational Sciences (NCATS), 2018).

Records with an inconclusive call do not appear. Values without a mark were called inactive. The source made the active and inactive calls. Calls come from the whole dose curve; as a rule, active = well fitted cell-killing curve with a large enough effect; inconclusive = small, poorly fitted or top-dose-only effect, or effect the other way; inactive = no such curve, though single readings can be large or run the other way.
% is set by controls: 0 for no effect and ±100 for the full control effect; potency is the fitted concentration of half-maximal effect.

In this assay the test system is HeLa. Nature of the assay: Confirmatory qHTS for gynecologic anti-cancer compounds from libraries of approved drugs and bioactive compounds. Note: nearly all actives have a fitted effect of over 55% in size. Particulars: gynecologic cancer cell panel viability, ATPlite luminescence, 48 h; series mostly up to 57.6 µM; activity change, negative = viability loss: at the top concentration. The method in brief: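 Viability is measured as ATP-dependent luciferase light using ATPlite, read 15 min after reagent addition at room temperature. Compounds, in DMSO, span 57.5 uM down to 0.977 nM over 11 threefold steps for 48 h.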
As for `CC1(C)[C@@H](O)CC[C@]2(C)[C@H]3C(=O)C=C4[C@@H]5C[C@@](C)(C(=O)O)CC[C@]5(C)CC[C@@]4(C)[C@]3(C)CC[C@@H]12`, the “activity change, negative = viability loss” value was 44.9%.

Regarding `Cc1cnc(Nc2ccc(OCCN3CCCC3)cc2)nc1Nc1cccc(S(=O)(=O)NC(C)(C)C)c1`, the Potency is 3.85 µM (active).

In the case of `CN(NC(=O)CC(=O)NN(C)C(=S)c1ccccc1)C(=S)c1ccccc1`, the Potency is 0.122 µM (active).
